About 2,000 (36%) of roughly 5,500 compounds were called active. Inconclusive results (about 18%) are left out. No stated cut-off is given here; in the data, active means normalized growth mostly below about 0.91 (no sharp cut-off); inconclusive means no clear call, values can overlap the other calls; inactive means mostly above about 0.92. This is one part of the list.
Experiment: chemical genetic growth profiling, strain panel (AID 1159580);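 further: tested at 20 µM; growth read once vehicle control cultures reached saturation at 30 °C; 1 = growth at the plate median or of vehicle wells; lower values mean less growth of the strain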
Conditions: growth OD

Measured: normalized growth

Oc1ccc2c(c1)OCC1(O)Cc3cc(O)c(O)cc3C21 (configuration not stated)
inactive: S. cerevisiae deletion strains, locus YJL187C, strain SWE1, hits give low values 1.02 | S. cerevisiae deletion strains, locus YJR066W, strain TOR1, hits give low values 0.906 | S. cerevisiae deletion strains, locus YKL009W, strain mrt4, hits give low values 1.03 | S. cerevisiae deletion strains, locus YKL068W, hits give low values 0.997 | S. cerevisiae deletion strains, locus YKL085W, strain MDH1 (second series), hits give low values 0.978 | S. cerevisiae deletion strains, locus YKL085W, strain MDH1, hits give low values 0.978 | S. cerevisiae deletion strains, locus YKL160W, strain elf1, hits give low values 1.02 | S. cerevisiae deletion strains, locus YKR001C, strain vps1, hits give low values 1.03 | S. cerevisiae deletion strains, locus YKR026C, strain gcn3, hits give low values 1.04 | S. cerevisiae deletion strains, locus YKR091W, strain srl3, hits give low values 1.02 | S. cerevisiae deletion strains, locus YLL001W, strain dnm1, hits give low values 1.03 | S. cerevisiae deletion strains, locus YLL026W, hits give low values 1.02 | S. cerevisiae deletion strains, locus YLL041C, strain sdh2, hits give low values 1.02 | S. cerevisiae deletion strains, locus YLR027C, strain aat2, hits give low values 1.01 | S. cerevisiae deletion strains, locus YLR039C, strain RIC1, hits give low values 0.991 | S. cerevisiae deletion strains, locus YLR058C, strain SHM2, hits give low values 0.959 | S. cerevisiae deletion strains, locus YLR102C, strain apc9, hits give low values 0.991 | S. cerevisiae deletion strains, locus YLR113W, strain HOG1, hits give low values 1.05 | S. cerevisiae deletion strains, locus YLR221C, strain rsa3, hits give low values 1.02 | S. cerevisiae deletion strains, locus YLR258W, strain gsy2, hits give low values 1.03 | S. cerevisiae deletion strains, locus YLR262C, strain YPT6 (second series), hits give low values 1.04 | S. cerevisiae deletion strains, locus YLR268W, strain sec22, hits give low values 1.05 | S. cerevisiae deletion strains, locus YLR320W, strain mms22, hits give low values 1.04 | S. cerevisiae deletion strains, locus YLR342W, strain FKS1 (second series), hits give low values 1.05 | S. cerevisiae deletion strains, locus YLR342W, strain FKS1, hits give low values 1.03 | S. cerevisiae deletion strains, locus YLR357W, strain rsc2, hits give low values 1.03 | S. cerevisiae deletion strains, locus YLR370C, strain arc18, hits give low values 1.02 | S. cerevisiae deletion strains, locus YLR371W, strain rom2, hits give low values 0.988 | S. cerevisiae deletion strains, locus YLR384C, strain iki3, hits give low values 1.02 | S. cerevisiae deletion strains, locus YLR418C, strain cdc73, hits give low values 0.991 | S. cerevisiae deletion strains, locus YML016C, strain PPZ1, hits give low values 0.997 | S. cerevisiae deletion strains, locus YML032C, strain rad52, hits give low values 1.05 | S. cerevisiae deletion strains, locus YML120C, strain ndi1, hits give low values 1.03 | S. cerevisiae deletion strains, locus YML124C, strain tub3, hits give low values 0.999 | S. cerevisiae deletion strains, locus YMR058W, strain fet3, hits give low values 1.02 | S. cerevisiae deletion strains, locus YMR078C, strain ctf18, hits give low values 0.988 | S. cerevisiae deletion strains, locus YMR125W, strain sto1, hits give low values 1.04 | S. cerevisiae deletion strains, locus YMR129W, hits give low values 1.02 | S. cerevisiae deletion strains, locus YMR205C, strain PFK2, hits give low values 1.06 | S. cerevisiae deletion strains, locus YMR223W, strain ubp8, hits give low values 0.981 | S. cerevisiae deletion strains, locus YMR231W, strain pep5, hits give low values 1 | S. cerevisiae deletion strains, locus YMR307W, strain GAS1, hits give low values 1.11 | S. cerevisiae deletion strains, locus YNL067W, strain RPL9B, hits give low values 0.959 | S. cerevisiae deletion strains, locus YNL071W, strain lat1, hits give low values 1.03 | S. cerevisiae deletion strains, locus YNL128W, strain TEP1, hits give low values 0.983 | S. cerevisiae deletion strains, locus YNL183C, strain NPR1, hits give low values 0.948 | S. cerevisiae deletion strains, locus YNL209W, strain ssb2, hits give low values 1.01 | S. cerevisiae deletion strains, locus YNL233W, strain BNI4, hits give low values 1 | S. cerevisiae deletion strains, locus YNL248C, strain rpa49, hits give low values 1.03 | S. cerevisiae deletion strains, locus YNL250W, strain rad50, hits give low values 0.957 | S. cerevisiae deletion strains, locus YNL271C, strain bni1, hits give low values 0.983 | S. cerevisiae deletion strains, locus YNL298W, strain CLA4, hits give low values 0.996 | S. cerevisiae deletion strains, locus YNL307C, strain MCK1, hits give low values 0.994 | S. cerevisiae deletion strains, locus YNL322C, strain KRE1 (second series), hits give low values 1.02 | S. cerevisiae deletion strains, locus YNL322C, strain KRE1, hits give low values 0.981 | S. cerevisiae deletion strains, locus YNR049C, strain mso1, hits give low values 1.02 | S. cerevisiae deletion strains, locus YNR052C, strain pop2, hits give low values 0.959 | S. cerevisiae deletion strains, locus YOL006C, strain TOP1, hits give low values 1.18 | S. cerevisiae deletion strains, locus YOL012C, strain htz1 0.665 | S. cerevisiae deletion strains, locus YOL147C, strain pex11, hits give low values 1 | S. cerevisiae deletion strains, locus YOR001W, strain rrp6, hits give low values 1.04 | S. cerevisiae deletion strains, locus YOR061W, strain CKA2, hits give low values 1.03 | S. cerevisiae deletion strains, locus YOR069W, strain VPS5, hits give low values 1 | S. cerevisiae deletion strains, locus YOR070C, strain gyp1, hits give low values 1.01 | S. cerevisiae deletion strains, locus YOR080W, strain dia2, hits give low values 1.01 | S. cerevisiae deletion strains, locus YOR083W, strain WHI5, hits give low values 1.02 | S. cerevisiae deletion strains, locus YOR106W, strain vam3, hits give low values 1.05 | S. cerevisiae deletion strains, locus YOR136W, strain idh2, hits give low values 1.01 | S. cerevisiae deletion strains, locus YOR144C, strain elg1, hits give low values 1.01 | S. cerevisiae deletion strains, locus YOR184W, strain ser1, hits give low values 1.09 | S. cerevisiae deletion strains, locus YOR231W, strain MKK1, hits give low values 1.01 | S. cerevisiae deletion strains, locus YOR265W, strain rbl2, hits give low values 1.02 | S. cerevisiae deletion strains, locus YOR270C, strain vph1, hits give low values 1.16 | S. cerevisiae deletion strains, locus YOR290C, strain snf2, hits give low values 1.04 | S. cerevisiae deletion strains, locus YOR316C, strain cot1, hits give low values 0.986 | S. cerevisiae deletion strains, locus YPL051W, strain arl3, hits give low values 1.01 | S. cerevisiae deletion strains, locus YPL055C, strain LGE1, hits give low values 1.06 | S. cerevisiae deletion strains, locus YPL078C, strain atp4, hits give low values 1.03 | S. cerevisiae deletion strains, locus YPL106C, strain sse1, hits give low values 0.99 | S. cerevisiae deletion strains, locus YPL240C, strain hsp82, hits give low values 1.02 | S. cerevisiae deletion strains, locus YPL256C, strain CLN2, hits give low values 0.995 | S. cerevisiae deletion strains, locus YPR119W, strain clb2, hits give low values 0.978 | S. cerevisiae deletion strains, locus YPR141C, strain kar3, hits give low values 0.964 | S. cerevisiae deletion strains, locus YPR163C, strain tif3, hits give low values 0.996 | S. cerevisiae deletion strains, locus YPR167C, strain met16, hits give low values 0.992 | S. cerevisiae deletion strains, strain wtn01, hits give low values 1.02 | S. cerevisiae strains, strain wild type, hits give low values 1.03

— PubChem BioAssay AID1159580 (chemical genetic matrix, 2015)
